Common to all, as to assay: NCI-60 one-dose screen, 48 h (100 = growth as untreated, 0 = no growth, -100 = all killed)
Settings in all cases: 10 µM unless noted

Assay [1] has as its system T-47D breast.
Assay [2] deals with BT-549 breast.
For assay [3], the system named is MDA-MB-435 melanoma.
For assay [4], the system named is SW-620 colon.
Assay [5] relates to MCF7 breast.
The subject of assay [6] is HCT-116 colon.
Assay [7] relates to HCC-2998 colon.
In assay [8] the test system is KM12 colon.

Among the data in PubChem BioAssay (NCI) are growth values, retold here.

About 83,000 compounds went through this panel and 20% of them were active in at least one assay; those are over-represented in the sample as a whole.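 The test compound was applied at a single concentration to cells in 96-well plates for 48 hours, and percent growth was recorded.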 Values without a mark were called inactive. The source made the active and inactive calls. How the source made its calls: active means growth percent below 10; inactive means the rest.

For the molecule `O=C(Nc1ccc(Cl)c(C(F)(F)F)c1)c1ccc(Nc2ccc(Cl)nn2)cc1`, the growth is 28.6% in assay [1]; 37.2% in assay [2]; 80.2% in assay [3]; 96.8% in assay [4]; 53% in assay [5]; 53.5% in assay [6]. In addition, the growth in assay [7] is 67.4%; in assay [8] it was 51.1%.
For `NNC(=O)Cc1ccccc1`, the growth was 85% in assay [1]; 108% in assay [2]; 83.7% in assay [3]; 86.2% in assay [4]; 91.5% in assay [5]; 90.6% in assay [6]. For the same molecule, the results for the growth in assay [7] and in assay [8] were 102% and 80.1%, respectively.
Regarding `Cc1ccccc1CNc1ncnc2[nH]ncc12`, the growth in assay [1] is 96.9%; in assay [2], 105%; in assay [3] it was 90.3%; in assay [4], 114%; in assay [5], 104%; in assay [6] it was 100%. Further, the growth in assay [7] was 105%; in assay [8] it was 112%.
On to `c1ccc(C2=Nc3ccccc3SC2)cc1`, for which the growth is 100% in assay [1]; 107% in assay [2]; 105% in assay [3]; 95.4% in assay [4]; 86.4% in assay [5]; 96.7% in assay [6]. Besides, the values for the growth in assay [7] and in assay [8] were 104% and 97.5%, respectively.
Take `c1ccc(C(Nc2ccccn2)(c2ccccc2)c2ccccc2)cc1`: the growth is 72.7% in assay [1]; 99.2% in assay [2]; 96.5% in assay [3]; 84.4% in assay [4]; 62.4% in assay [5]; 65.7% in assay [6]. For the same molecule, the growth in assay [7] was 82.6%; in assay [8], 71.9%.
For the molecule `CCOC(=O)c1ccc(NCCC(=O)O)cc1`, the growth in assay [1] was 101%; in assay [2], 110%; in assay [3], 116%; in assay [4], 110%; in assay [5] it was 92.4%; in assay [6], 111%. Besides, the growth was 103% in assay [7] and 110% in assay [8].
Take `CCN(CC)CCNc1c(C)cc(CO)c(Cl)c1C`: the growth in assay [1] was 112%; in assay [2], 104%; in assay [3], 106%; in assay [4], 105%; in assay [5], 75%; in assay [6] it was 104%. The growth was 107% in assay [7] and 113% in assay [8].
On to `CC1(C)C2CCC(O)(C(=O)O)C1C2` (stereo unspecified), for which the growth was 96.1% in assay [1]; 104% in assay [2]; 99.1% in assay [3]; 115% in assay [4]; 95.7% in assay [5]; 117% in assay [6]. Moreover, the growth in assay [7] and in assay [8] was 118% each time.
Turning to `CCCCNCCC(O)c1cc2ccc(C(F)(F)F)cc2c2cc(C(F)(F)F)ccc12` (stereo unspecified), the growth was -76.3% (active) in assay [1]; 4.84% (active) in assay [2]; -69.3% (active) in assay [3]; -76.2% (active) in assay [4]; -79.3% (active) in assay [5]; -87.3% (active) in assay [6]. The growth in assay [7] is -78.5% (active); in assay [8], -85.2% (active).
Turning to `CC(=O)N1N=C(c2ccc(C)cc2)CC1c1cn(-c2ccccc2)nc1-c1cccc(Nc2ccnc3cc(Cl)ccc23)c1` (stereo unspecified), the growth in assay [1] is 23.4%; in assay [2], 87.3%; in assay [3] it was 13.8%; in assay [4], 27.2%; in assay [5], 24.8%; in assay [6], 6.87% (active). The growth in assay [7] is 102%; in assay [8], 72.5%.
In the case of `COc1ccc(C2CC(c3cccc(Nc4ccnc5cc(Cl)ccc45)c3)=NN2c2ccccc2)cc1` (stereo unspecified), the growth was 50.8% in assay [1]; 63% in assay [2]; -9.41% (active) in assay [3]; 36.8% in assay [4]; 47.6% in assay [5]; 65.5% in assay [6]. The growth in assay [7] was 54.1%; in assay [8] it was 27.1%.
For the molecule `O=C(c1ccccc1)N(CCCCl)C(=O)N(CCCCl)C(=O)c1ccccc1`, the growth in assay [1] is 93.1%; in assay [2], 103%; in assay [3] it was 89.6%; in assay [4], 89.8%; in assay [5], 119%; in assay [6] it was 90.9%. Moreover, the values for the growth in assay [7] and in assay [8] were 95.3% and 88.3%, respectively.
With `N#Cc1nc(-c2cccc(Br)c2)cc(-c2ccc(Nc3nc(N4CCCCC4)nc(N4CCCCC4)n3)cc2)c1N`, the growth is -52.6% (active) in assay [1]; -69.5% (active) in assay [2]; -91.7% (active) in assay [3]; -42.3% (active) in assay [4]; 6.98% (active) in assay [5]; -60.4% (active) in assay [6]. The growth is 18.2% in assay [7] and -1.24% (active) in assay [8].
Regarding `CC(C)c1[nH]ncc1-c1nc2ccc3[nH]ncc3c2c2c1CCCC2`, the growth in assay [1] was 46.8%; in assay [2], 27.4%; in assay [3], 53.8%; in assay [4] it was 15.9%; in assay [5], 20.4%; in assay [6], 12.2%. For the same molecule, the growth in assay [7] was 53.5%; in assay [8] it was 17.4%.
For the molecule `CCN(CC)CCC(CNc1ccnc2cc(Cl)ccc12)c1ccc(O)cc1` (stereo unspecified), the growth was 114% in assay [1]; 80.5% in assay [2]; 60.7% in assay [3]; 51.2% in assay [4]; 113% in assay [5]; 49.5% in assay [6]. For the same molecule, the values for the growth in assay [7] and in assay [8] were 88.9% and 82%, respectively.
`Cc1cc(Cl)c2ccc(N(C)C)cc2n1`: the growth was 90.7% in assay [1]; 111% in assay [2]; 102% in assay [3]; 99.5% in assay [4]; 92.1% in assay [5]; 105% in assay [6]. Also, the values for the growth in assay [7] and in assay [8] were 101% and 104%, respectively.
Consider `Clc1ccc2c(c1)-c1ccccc1C1=NCCN12`, for which the growth in assay [1] was 29.6%; in assay [2], 71.5%; in assay [3], 29.4%; in assay [4], 22.5%; in assay [5], 10.6%; in assay [6], 21%. Further, the growth in assay [7] was 40.7%; in assay [8], 33.3%.
For the molecule `COc1cc(/C=C/C(=O)c2c(C)nc3ccccc3c2C)ccc1OCCCOc1cc2c(cc1OC)C(=O)N1CCC[C@H]1C=N2`, the growth in assay [1] was -38.8% (active); in assay [2], -94.2% (active); in assay [3] it was -60.8% (active); in assay [4], -67.6% (active); in assay [5], -51.3% (active); in assay [6], -35.8% (active). Further, the growth was -69.3% (active) in assay [7] and -54.2% (active) in assay [8].
Turning to `COC(=O)/C=C/c1cc(OC(C)=O)c2c(c1)[C@@H](C(=O)OC)[C@H](c1ccc(OC(C)=O)c(OC(C)=O)c1)O2`, the growth was 74.7% in assay [1]; 13.5% in assay [2]; -64.8% (active) in assay [3]; 15.7% in assay [4]; 15.6% in assay [5]; 6.38% (active) in assay [6]. Also, the growth is 22.2% in assay [7] and 5.97% (active) in assay [8].
As to `CCN(CC)CCCC(C)N/C(c1cccc(OC)c1)=c1\c(=O)[nH]n(-c2c3ccccc3nc3ccccc23)c(=O)\c1=C(/NC(C)CCCN(CC)CC)c1cccc(OC)c1` (stereo unspecified), the growth was -26.7% (active) in assay [1]; -5.18% (active) in assay [2]; -91.1% (active) in assay [3]; -21.6% (active) in assay [4]; -12.7% (active) in assay [5]; -9.94% (active) in assay [6]. Further, the results for the growth in assay [7] and in assay [8] were -72.7% (active) and -47.4% (active), respectively.
With `CS(=O)(=O)Nc1cc(-c2cc3ncc(C#N)c(Nc4ccc(Oc5ccccc5)c(Cl)c4)c3s2)cnc1Cl`, the growth in assay [1] was 15.8%; in assay [2], 51%; in assay [3], 67.4%; in assay [4], 48%; in assay [5], 26.5%; in assay [6], 45.1%. The growth in assay [7] was 64.5%; in assay [8], 56.8%.
In the case of `Cc1ccc2nc(CN(CCN(Cc3nc4ccc(C)cc4[nH]3)Cc3nc4ccc(C)cc4[nH]3)Cc3nc4ccc(C)cc4[nH]3)[nH]c2c1`, the growth is -93% (active) in assay [1]; -98.2% (active) in assay [2]; -92.6% (active) in assay [3]; -85.9% (active) in assay [4]; -95% (active) in assay [5]; -96.3% (active) in assay [6]. The values for the growth in assay [7] and in assay [8] were -65% (active) and -95.9% (active), respectively.
As to `O=C(CSc1ccc(Cl)cc1)Nc1ccc(-c2nc3ccccc3s2)c(Cl)c1`, the growth in assay [1] was 34.4%; in assay [2], 95.2%; in assay [3] it was 77.9%; in assay [4], 65.9%; in assay [5], 47.7%; in assay [6] it was 19.7%. In addition, the values for the growth in assay [7] and in assay [8] were 81.1% and 23%, respectively.
On to `NC(=Nc1ccccc1)SCCCSC(N)=Nc1ccccc1`, for which the growth in assay [1] is 70.1%; in assay [2], 92.9%; in assay [3] it was 89.8%; in assay [4] it was 95.4%; in assay [5] it was 90.9%; in assay [6], 90.5%. The growth in assay [7] was 99.2%; in assay [8], 94.7%.
Consider `CC(=O)N[C@@H](CCC(N)=O)C(=O)O`, for which the growth in assay [1] is 107%; in assay [2], 118%; in assay [3], 99.6%; in assay [4], 94.1%; in assay [5], 98.8%; in assay [6], 96.3%. Also, the results for the growth in assay [7] and in assay [8] were 99.5% and 103%, respectively.
With `COc1ccc(/C(=C\c2cc(OC)c(OC)c(OC)c2)C(=O)N2CCCNCC2)cc1`, the growth is 93.1% in assay [1]; 114% in assay [2]; 108% in assay [4]; 97.3% in assay [5]; 104% in assay [6]; 99.8% in assay [7]. In assay [8], the growth is 110%.
Consider `Nc1nc(N)c2cc(CNc3ccc(Cl)c(Cl)c3)ccc2n1`, for which the growth in assay [1] is -52.6% (active); in assay [2], 59.1%; in assay [4] it was -80.3% (active); in assay [5], -74.8% (active); in assay [6] it was -88.8% (active); in assay [7], -70.3% (active). For the same molecule, the growth in assay [8] is -15.9% (active).
Turning to `COc1ccc(Nc2ncnc3c2sc2nc(C)cc(C)c23)cc1`, the growth in assay [1] is 89.6%; in assay [2], 104%; in assay [3], 98.7%; in assay [4], 108%; in assay [5] it was 80.1%; in assay [6], 90.4%. In addition, the growth in assay [8] was 96.7%.
Turning to `COC(=O)C1(C)COP(=O)(NC23CC4CC(CC(C4)C2)C3)OC1` (stereo unspecified), the growth is 111% in assay [1]; 99.7% in assay [2]; 105% in assay [3]; 100% in assay [4]; 102% in assay [5]; 108% in assay [6]. For the same molecule, in assay [8], the growth is 102%.
For `Fc1cc(-c2nnc3sc(-c4ccc(Cl)cc4)nn23)c(Cl)cc1Cl`, the growth in assay [1] is 87%; in assay [2], 106%; in assay [4], 96.5%; in assay [5], 86.7%; in assay [6], 94.6%; in assay [7], 106%. For the same molecule, the growth in assay [8] was 95.6%.
Consider `CCN(CC)CCCC(C)Nc1cnc(C(=O)Nc2cccc3ccc(OC)nc23)cn1` (stereo unspecified), for which the growth in assay [1] was 83.9%; in assay [2] it was 83.2%; in assay [4], 2.12% (active); in assay [5] it was 20.1%; in assay [6] it was -36% (active); in assay [7], 90.9%. For the same molecule, in assay [8], the growth is 36.3%.
As to `O=C(Nc1ccccc1)C(CCCCN1C(=O)c2ccccc2C1=O)N1C(=O)c2ccccc2C1=O` (stereo unspecified), the growth in assay [1] is 105%; in assay [2] it was 104%; in assay [3], 108%; in assay [4] it was 102%; in assay [5], 101%; in assay [6], 107%. The growth in assay [8] was 100%.
As to `COc1ccc(C(=O)c2cc(C)c(OC)c(C)c2)cc1OC(=O)CCl`, the growth in assay [1] was 62.7%; in assay [2] it was 15.2%; in assay [4], 26.5%; in assay [5] it was 19.2%; in assay [6] it was 6.62% (active); in assay [7], 27%. The growth in assay [8] was 12.2%.
